The results in this text go back to PubChem BioAssay (Tox21).

Records with an inconclusive call do not appear. A call without a number means that no potency is given here. The source made the active and inactive calls. Unless noted, the call rests on the fitted dose curve; in most records, active means well fitted cell-killing curve with a large enough effect in the repeat runs; inconclusive means weak or mixed curves, or effect the other way; inactive means no such curve, though single readings can be large or run the other way.

System in one test: not listed separately
Nature of the test: qHTS assay to identify small molecule antagonists of the farnesoid-X-receptor (FXR) signaling pathway - cell viability counter screen (AID 743221; active means well fitted cell-killing curve with a large enough effect in the repeat runs, not every such curve was filed as active; further: nearly all actives have a fitted effect of over 50% in size). Particulars: FXR-bla HEK293T viability, CellTiter-Glo luminescence, 16 h; series mostly up to 62.6 µM; activity change, negative = cytotoxicity: at the top concentration. An outline of the steps:
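CellTiter-Glo, 30 min RT, luminescence; same wells as the LiveBLAzer FRET read. Cells: FXR-UAS-bla HEK 293T. Treatment: compound with chenodeoxycholic acid 50 uM final, 16 h at 37 C.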
On the technique in general: qHTS replaces the single test concentration by a dilution series.
On to `O=C1CCCCCCCCCCC1`, for which the Potency result was “inactive”.

As to `CCCCCCCCC(=O)O`, the Potency entry was “inactive”.

`CC(=O)OC[C@H]1O[C@@](COC(C)=O)(O[C@H]2O[C@H](COC(C)=O)[C@@H](OC(C)=O)[C@H](OC(C)=O)[C@H]2OC(C)=O)[C@@H](OC(C)=O)[C@@H]1OC(C)=O`: the Potency entry is “inactive”.

For `CC(C)(CO)CO`, the Potency entry was “inactive”.

Take `CO[Si](CCCNCCN)(OC)OC`: the Potency result is “inactive”.

Regarding `CCCCCCCCCCCC(=O)N(C)CC(=O)O`, the Potency entry is “inactive”.

Take `O=C(O)C1=NN(c2ccc(S(=O)(=O)O)cc2)C(=O)C1`: the Potency entry is “inactive”.

As to `CCc1cccc(CC)c1N`, the Potency result is “inactive”.

`CC(=O)OCCC(C)C`: the Potency entry is “inactive”.

On to `COC(=O)OC`, for which the Potency entry was “inactive”.

For the molecule `Nc1nc(N)c2nc(-c3ccccc3)c(N)nc2n1`, the Potency entry was “inactive”.

As to `CC(=O)OC(C)(C)C1CC=C(C)CC1` (stereo unspecified), the Potency result is “inactive”.

Take `CC(=O)C(C)C`: the Potency result is “inactive”.

The target of another test is Vitamin D3 receptor (Homo sapiens) (UniProt P11473). The test is described as follows: qHTS assay to identify small molecule agonists of the vitamin D receptor (VDR) signaling pathway (AID 743222; calls by dose curve). Particulars: HEK293T VDR-UAS-bla, beta-lactamase FRET ratio, 16 h; series mostly up to 63.5 µM; activation: at the top concentration. An outline of the steps: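 VDR-bla cells were seeded, left 4 h, treated with compounds in DMSO for 16 h, incubated 2 h at RT with B/G FRET substrate, and read for fluorescence.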
Sequence of Vitamin D3 receptor (Homo sapiens) (P11473 whole entry, looked up): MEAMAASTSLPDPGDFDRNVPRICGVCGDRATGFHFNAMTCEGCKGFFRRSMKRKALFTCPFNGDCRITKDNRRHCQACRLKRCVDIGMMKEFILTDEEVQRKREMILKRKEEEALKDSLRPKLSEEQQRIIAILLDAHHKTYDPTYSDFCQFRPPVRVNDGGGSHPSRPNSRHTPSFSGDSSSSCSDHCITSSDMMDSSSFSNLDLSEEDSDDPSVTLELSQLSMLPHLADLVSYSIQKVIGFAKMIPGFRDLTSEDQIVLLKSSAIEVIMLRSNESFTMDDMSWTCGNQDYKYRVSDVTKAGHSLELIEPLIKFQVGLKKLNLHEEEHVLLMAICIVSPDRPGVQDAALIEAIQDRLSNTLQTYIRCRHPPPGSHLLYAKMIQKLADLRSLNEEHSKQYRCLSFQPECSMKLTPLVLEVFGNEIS
For the molecule `OCC(CO)(CO)CO`, the outcome was inactive.

Take `Nc1cccc(N)n1`: the result was inactive.

For `Cc1cc(C)cc(O)c1`, the result was inactive.

Regarding `CC(O)CNCC(C)O` (stereo unspecified), the “activation” value is -4.26% (inactive).

As to `N[C@@H](Cc1cc(I)c(Oc2ccc(O)c(I)c2)c(I)c1)C(=O)O`, the outcome was inactive.

As to `N#CCC(=O)O`, the “activation” value was -10.4% (inactive).

With `OCC(O)CS` (stereo unspecified), the result was inactive.

As to `O=[N+]([O-])c1ccccc1C(F)(F)F`, the result was inactive.

With `CC1=CC(=O)CC(C)(C)C1`, the result was inactive.

`C=CC(C)(C)C`: the outcome was inactive.

On to `COc1ccc(N)c(OC)c1`, for which the result was inactive.

On to `O=C(Cl)c1ccc(C(=O)Cl)cc1`, for which the result was inactive.

For the molecule `OC1CCCCC1`, the outcome was inactive.

For the molecule `CCCCCNCCCCC`, the outcome was inactive.

Consider `Brc1ccc(Oc2ccc(Br)cc2)cc1`, for which the result was inactive.

For `Cc1ccccc1C=O`, the outcome was inactive.

For `O=C(c1ccccc1)c1ccc(O)c(O)c1O`, the outcome was inactive.

`Cc1nnc(NS(=O)(=O)c2ccc(N)cc2)s1`: the result was inactive.

In the case of `Cc1cccc(C)c1[N+](=O)[O-]`, the “activation” value was 2.89% (inactive).

On to `CS(=O)(=O)c1ccc(Cl)cc1`, for which the result was inactive.

As to `CC(=O)OC[C@H]1O[C@@](COC(C)=O)(O[C@H]2O[C@H](COC(C)=O)[C@@H](OC(C)=O)[C@H](OC(C)=O)[C@H]2OC(C)=O)[C@@H](OC(C)=O)[C@@H]1OC(C)=O`, the outcome was inactive.

For the molecule `CO[Si](CCCNCCN)(OC)OC`, the “activation” value is 0% [at 81.1 µM] (inactive).

Consider `CCCCCCCCCCCC(=O)N(C)CC(=O)O`, for which the result was inactive.

As to `COC(=O)OC`, the outcome was inactive.

As for `CC(=O)OC(C)(C)C1CC=C(C)CC1` (stereo unspecified), the result was inactive.

As for `CC(=O)C(C)C`, the result was inactive.

The target is the same in a further test. The test is described as follows: qHTS assay to identify small molecule antagonists of the vitamin D receptor (VDR) signaling pathway (AID 743223; active means well fitted inhibition curve with a large enough effect in the signal ratio in the repeat runs, not every such curve was filed as active; the % refers to the signal ratio). The following applies: VDR-UAS-bla HEK293T, beta-lactamase FRET ratio, 16 h; series mostly up to 61 µM; activity change, negative = inhibition: at the top concentration. An outline of the steps: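 After VDR-bla cells are plated and left 4 h at 37C, DMSO-dissolved compounds and 3 nM (final) calcitriol agonist are added. Incubation continues 16 h at 37C; FRET beta-lactamase substrate then develops 2 h at room temperature.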
As to `OCC(CO)(CO)CO`, the “activity change, negative = inhibition” value was -11.8% (inactive).

Regarding `Nc1cccc(N)n1`, the Potency entry is “inactive”.

As for `Cc1cc(C)cc(O)c1`, the “activity change, negative = inhibition” value was 7.76% [at 78.8 µM] (inactive).

With `CC(O)CNCC(C)O` (stereo unspecified), the “activity change, negative = inhibition” value is -4.83% [at 78.8 µM] (inactive).

`N[C@@H](Cc1cc(I)c(Oc2ccc(O)c(I)c2)c(I)c1)C(=O)O`: the “activity change, negative = inhibition” value was -0.0655% (inactive).

As for `N#CCC(=O)O`, the Potency entry was “inactive”.

For `OCC(O)CS` (stereo unspecified), the “activity change, negative = inhibition” value is -0.459% [at 78.8 µM] (inactive).

As to `O=[N+]([O-])c1ccccc1C(F)(F)F`, the “activity change, negative = inhibition” value is -6.17% (inactive).

As for `CC1=CC(=O)CC(C)(C)C1`, the Potency result was “inactive”.

`C=CC(C)(C)C`: the “activity change, negative = inhibition” value is 1.63% (inactive).

`COc1ccc(N)c(OC)c1`: the Potency result was “inactive”.

With `O=C(Cl)c1ccc(C(=O)Cl)cc1`, the Potency entry is “inactive”.

As for `OC1CCCCC1`, the Potency entry was “inactive”.

Consider `CCCCCNCCCCC`, for which the Potency entry was “inactive”.

With `Brc1ccc(Oc2ccc(Br)cc2)cc1`, the “activity change, negative = inhibition” value was 0.669% (inactive).

Consider `Cc1ccccc1C=O`, for which the Potency entry was “inactive”.

On to `O=C(c1ccccc1)c1ccc(O)c(O)c1O`, for which the “activity change, negative = inhibition” value was 12% [at 78.8 µM] (inactive).

In the case of `Cc1cccc(C)c1[N+](=O)[O-]`, the Potency entry is “inactive”.

Regarding `CS(=O)(=O)c1ccc(Cl)cc1`, the “activity change, negative = inhibition” value is 18.5% (inactive).

In the case of `CC(=O)OC[C@H]1O[C@@](COC(C)=O)(O[C@H]2O[C@H](COC(C)=O)[C@@H](OC(C)=O)[C@H](OC(C)=O)[C@H]2OC(C)=O)[C@@H](OC(C)=O)[C@@H]1OC(C)=O`, the “activity change, negative = inhibition” value was 1.6% (inactive).

As to `CO[Si](CCCNCCN)(OC)OC`, the “activity change, negative = inhibition” value is -15.6% [at 78.8 µM] (inactive).

Consider `CCCCCCCCCCCC(=O)N(C)CC(=O)O`, for which the activity change, negative = inhibition was 10.5% [at 6.95 µM] (inactive).

Regarding `CC(=O)OC(C)(C)C1CC=C(C)CC1` (stereo unspecified), the Potency entry is “inactive”.

Consider `CC(=O)C(C)C`, for which the “activity change, negative = inhibition” value is -15% [at 78.8 µM] (inactive).

System in a further test: not listed separately
The test is described as follows: qHTS assay to identify small molecule agonists of the vitamin D receptor (VDR) signaling pathway - cell viability counter screen (AID 743224). Further: nearly all actives have a fitted effect of over 50% in size. Particulars: VDR-bla HEK293T viability, CellTiter-Glo luminescence, 16 h; series mostly up to 62.6 µM; activity change, negative = cytotoxicity: at the top concentration. An outline of the steps: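 Here cell health was gauged by luminescent ATP detection (CellTiter-Glo, 30 min RT) in VDR-bla cells that had been incubated with test compounds for 16 h at 37C and 5% CO2.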
For the molecule `OCC(CO)(CO)CO`, the Potency result was “inactive”.

Turning to `Nc1cccc(N)n1`, the Potency entry was “inactive”.

For `Cc1cc(C)cc(O)c1`, the Potency result is “inactive”.

As to `CC(O)CNCC(C)O` (stereo unspecified), the Potency entry was “inactive”.

Regarding `N[C@@H](Cc1cc(I)c(Oc2ccc(O)c(I)c2)c(I)c1)C(=O)O`, the Potency result was “inactive”.

As for `N#CCC(=O)O`, the Potency entry was “inactive”.

With `C1CCCNCC1`, the Potency result is “inactive”.

On to `NC(=O)NC(N)=O`, for which the “activity change, negative = cytotoxicity” value was 9.74% [at 81.1 µM] (inactive).

As for `OCC(O)CS` (stereo unspecified), the Potency entry was “inactive”.

`O=[N+]([O-])c1ccccc1C(F)(F)F`: the Potency result is “inactive”.

With `CC1=CC(=O)CC(C)(C)C1`, the Potency result is “inactive”.

As for `C=CC(C)(C)C`, the Potency result was “inactive”.

As for `CN1Cc2c(N)cccc2C(c2ccccc2)C1` (stereo unspecified), the Potency entry is “inactive”.

Consider `COc1ccc(N)c(OC)c1`, for which the “activity change, negative = cytotoxicity” value is 23.3% (inactive).

Turning to `O=C(Cl)c1ccc(C(=O)Cl)cc1`, the Potency result is “inactive”.

For `OC1CCCCC1`, the Potency result was “inactive”.

With `CCCCCNCCCCC`, the Potency result is “inactive”.

In the case of `Brc1ccc(Oc2ccc(Br)cc2)cc1`, the Potency entry was “inactive”.

Regarding `Cc1ccccc1C=O`, the Potency entry is “inactive”.

Consider `CC(=O)OC/C=C(\C)CCC=C(C)C`, for which the Potency entry was “inactive”.

For the molecule `O=C(c1ccccc1)c1ccc(O)c(O)c1O`, the Potency result is “inactive”.

As to `Cc1nnc(NS(=O)(=O)c2ccc(N)cc2)s1`, the Potency result is “inactive”.

As to `COc1cc(NC(=O)CC(C)=O)c(OC)cc1Cl`, the Potency result was “inactive”.

For the molecule `Cc1cccc(C)c1[N+](=O)[O-]`, the “activity change, negative = cytotoxicity” value was 1.62% (inactive).

Turning to `CS(=O)(=O)c1ccc(Cl)cc1`, the Potency result was “inactive”.

As to `O=C1CCCCCCCCCCC1`, the Potency entry is “inactive”.

Consider `CCCCCCCCC(=O)O`, for which the Potency result was “inactive”.

On to `CC(=O)OC[C@H]1O[C@@](COC(C)=O)(O[C@H]2O[C@H](COC(C)=O)[C@@H](OC(C)=O)[C@H](OC(C)=O)[C@H]2OC(C)=O)[C@@H](OC(C)=O)[C@@H]1OC(C)=O`, for which the Potency result is “inactive”.

With `CC(C)(CO)CO`, the Potency result is “inactive”.

Turning to `CO[Si](CCCNCCN)(OC)OC`, the “activity change, negative = cytotoxicity” value was -21.4% [at 81.1 µM] (inactive).

Consider `CCCCCCCCCCCC(=O)N(C)CC(=O)O`, for which the Potency result was “inactive”.

In the case of `O=C(O)C1=NN(c2ccc(S(=O)(=O)O)cc2)C(=O)C1`, the Potency entry is “inactive”.

Take `CCc1cccc(CC)c1N`: the Potency result is “inactive”.

Turning to `CC(=O)OCCC(C)C`, the Potency result is “inactive”.

With `COC(=O)OC`, the Potency result is “inactive”.

For the molecule `Nc1nc(N)c2nc(-c3ccccc3)c(N)nc2n1`, the Potency entry was “inactive”.

Regarding `CC(=O)OC(C)(C)C1CC=C(C)CC1` (stereo unspecified), the “activity change, negative = cytotoxicity” value is 1.92% (inactive).

For the molecule `CC(=O)C(C)C`, the Potency entry is “inactive”.
